Sampled rows, rich in hits. Any-hit rate of the full collection: about 5.9%.
LANA-H2A inh: blockers of LANA interaction with H2A/H2B – biochemical, FP readout, HTS, primary screen; cell-free LANA-H2A/H2B peptide, fluorescence polarization; inhibition, % (no concentration beside the values); hit rate 0.6% among 320,000; in the data active = inhibition mostly above about 10%, no sharp cut-off; inactive = mostly below about 6.7%
rCAG RNA binder: binders of r(CAG) RNA repeats, primary screen, biochemical, fluorescence | r(CAG) RNA repeat, TO-PRO-1 dye displacement fluorescence | inhibition, % at 3 µM | hit rate 1.3% among 370,000;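 active = inhibition above the plate cutoff, the mean of all test compounds on that plate plus 3 SD, cut at about 35% in these data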;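 note: 0% = DMSO alone and 100% = 100 µM mitoxantrone as full dye displacement; higher means more dye released from RNA so lower well fluorescence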
ALR inh: inhibitors of human ALR sulfhydryl oxidase, primary screen, biochemical, H2O2 detection, HRP-luminol luminescence, single point; FAD-linked sulfhydryl oxidase ALR (Homo sapiens), P55789; purified ALR, DTT oxidation; inhibition, % (test concentration not listed); hit rate 3.8% among 290,000;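 active = mean replicate inhibition above about 79%, with every replicate also reaching it, limit read from the data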
Rtt109 HAT inh: inhibitors of C. albicans Rtt109/Vps75 HAT, primary screen, biochemical, ThioGlo CoA-SH fluorescence, plate reader. Histone acetyltransferase RTT109 (Candida albicans (strain SC5314 / ATCC MYA-2876)), …. purified Rtt109/Vps75, 4 h. inhibition, % at 34.9 µM. hit rate 0.16% among 330,000. AID 540336, 2011;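 active = inhibition of at least 50% in every replicate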
ABHD5-PLIN5 inh: ABHD5-PLIN5 interaction inhibitors, primary screen, cell lysate, split luciferase complementation, luminescence. Perilipin-5 (Homo sapiens) + 1-acylglycerol-3-phosphate O-acyltransferase ABHD5 (Homo …. Split G. princeps luciferase complementation, 4 h. inhibition, % at 4 µM. hit rate 0.78% among 360,000;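 active = inhibition above the mean inhibition across every tested compound plus 3 SD, cut at about 22% in these data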;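 note: 0% = DMSO only wells and the 100% control is not disclosed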
PRMT1 inh: PRMT1 methyltransferase inhibitors, primary screen, biochemical, fluorescence polarization; Protein arginine N-methyltransferase 1 (Homo sapiens), Q99873; recombinant PRMT1, activity-based probe fluorescence polarization; inhibition, % at 2.79 µM; hit rate 1.3% among 370,000; AID 652257, 2013;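 active = inhibition above about 21% made by adding two undisclosed values, limit read from the data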
Target sequence (Q99873 whole entry, looked up): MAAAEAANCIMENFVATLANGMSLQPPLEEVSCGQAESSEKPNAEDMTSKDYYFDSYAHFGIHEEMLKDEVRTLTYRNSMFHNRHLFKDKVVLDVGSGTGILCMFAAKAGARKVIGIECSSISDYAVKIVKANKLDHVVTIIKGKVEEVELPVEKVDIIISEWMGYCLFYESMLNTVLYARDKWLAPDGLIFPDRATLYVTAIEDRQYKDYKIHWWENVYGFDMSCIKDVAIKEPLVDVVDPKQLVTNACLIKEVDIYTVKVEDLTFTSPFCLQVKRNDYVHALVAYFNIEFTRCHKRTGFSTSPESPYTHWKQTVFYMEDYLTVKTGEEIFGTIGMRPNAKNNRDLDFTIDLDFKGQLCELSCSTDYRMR
ABHD5-PLIN5 conf: ABHD5-PLIN5 interaction inhibitors, confirmation, biochemical, luminescence | inhibition, % at 4 µM | hit rate 67% among 2,200 | shares compounds with ABHD5-PLIN5 inh | AID 651612, 2012; in the data active = inhibition above about 23%;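 note: 0% = DMSO vehicle wells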
HNF4 counter: HNF4 dimerization inhibitors, counter-screen for ABHD5-PLIN5 interaction inhibitor project, biochemical, split-luciferase complementation, luminescence; shares compounds with ABHD5-PLIN5 inh; inhibition, % at 4 µM; hit rate 77% among 2,200;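 active = mean inhibition across replicate wells exceeding the computed hit threshold, cut at about 13% in these data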;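 note: light from luciferase halves that rejoin when HNF4 fusion proteins dimerize; 0% = DMSO only wells and the 100% control is not given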
rCAG binder conf: small molecules binding CAG repeat RNA – biochemical, fluorescence, confirmation. shares compounds with rCAG RNA binder. r(CAG) RNA repeat, TO-PRO-1 dye displacement fluorescence. inhibition, % at 3 µM. hit rate 70% among 4,300;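 active = inhibition above a per-plate cutoff, the mean inhibition of sample wells plus 3 SD, cut at about 35% in these data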;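 note: loss of TO-PRO-1 fluorescence as compound displaces dye from 1x1 AA loop RNA; 0% = DMSO only wells and 100% = 100 µM mitoxantrone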
dCAG dye counter: displacement of TO-PRO-1 from CAG DNA duplex, counter-screen for rCAG RNA repeat binder project, biochemical, fluorescence, TO-PRO-1 dye, d(CAG) DNA oligo. shares compounds with rCAG RNA binder. d(CAG) DNA oligo TO-PRO-1 dye displacement. inhibition, % at 3 µM. hit rate 94% among 4,300;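 active = inhibition above its plate's cutoff, the mean test-well inhibition plus 3 SD, cut at about 4.8% in these data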;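 note: 0% = DNA dye mix with DMSO and 100% = 100 µM mitoxantrone; hits displace the dye from DNA and so lower well fluorescence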
PRMT1 inh conf: PRMT1 methyltransferase inhibitors, confirmation, biochemical, fluorescence polarization, triplicate. shares compounds with PRMT1 inh. recombinant His-PRMT1, activity-based probe fluorescence polarization. inhibition, % at 2.79 µM. hit rate 42% among 3,300. AID 687036, 2013;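 active = mean inhibition across replicates above the hit cutoff derived for the earlier primary screen, cut at about 22% in these data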
Starred values were filed as active, the others as inactive; nt = no result shown.

SMILES	LANA-H2A inh	rCAG RNA binder	ALR inh	Rtt109 HAT inh	ABHD5-PLIN5 inh	PRMT1 inh	ABHD5-PLIN5 conf	HNF4 counter	rCAG binder conf	dCAG dye counter	others
CCCCn1c(NC(=O)c2ccco2)c(C(=O)OCC)c2nc3ccccc3nc21	-4	1	63	-23	31*	41*	41*	62*	nt	nt	PRMT1 inh conf=8
Cc1ccc(-n2c(O)c(/C=N/c3ncc(Br)cc3Br)c(=O)[nH]c2=O)cc1	0	3	27	0	17	1	nt	nt	nt	nt
O=C1NC(=O)N(Cc2ccc(F)cc2)C(=O)/C1=C\c1ccc([N+](=O)[O-])s1	0	93*	nt	25	-9	39*	nt	nt	79*	40*	PRMT1 inh conf=72*
COc1ccc(N2C(=O)/C(=C/C=C/c3ccccc3[N+](=O)[O-])C(=O)NC2=S)cc1	nt	84*	nt	nt	nt	10	nt	nt	78*	44*
COc1ccc(CN2C(=O)NC(=O)/C(=C/c3ccc([N+](=O)[O-])s3)C2=O)cc1	-1	94*	-9	28	-10	31*	nt	nt	94*	72*	PRMT1 inh conf=66*
CCn1cc(C=C2C(=O)N(C)C(=O)N(C)C2=O)c2ccccc21	-1	4	3	-2	2	7	nt	nt	nt	nt
CN1C(=O)C(=Cc2ccccc2OS(=O)(=O)c2ccccc2)C(=O)N(C)C1=O	5	1	13	2	45*	34*	76*	74*	nt	nt	PRMT1 inh conf=5
O=c1nc(/C=C/c2ccc(Cl)cc2Cl)cc(C(F)(F)F)[nH]1	-2	49*	6	-3	36*	2	70*	48*	38*	10*
O=c1[nH]c(=S)[nH]c(O)c1N=Nc1ccc(S(=O)(=O)N2CCc3ccccc32)cc1	-4	64*	1	-4	-16	15	nt	nt	49*	19*
c1ccc([C@@H]2CO2)cc1	-5	nt	-8	nt	4	nt	nt	nt	nt	nt
CN1CCC(O)(c2ccccc2)C2CCCC21 (stereo not drawn)	-7	2	-4	-6	3	0	nt	nt	nt	nt
COc1ccccc1N1C(=O)NC(=O)/C(=C/c2ccc([N+](=O)[O-])s2)C1=O	2	84*	nt	nt	nt	27*	nt	nt	60*	28*
O=C1NC(=S)NC(=O)C1=Cc1cccn1-c1ccc(O)cc1	nt	18	nt	-4	24*	42*	91*	95*	nt	nt	PRMT1 inh conf=68*
CCC12CCN(CC3(O)CC3)C(Cc3ccc(O)cc31)C2(C)C (stereo not drawn)	nt	3	nt	nt	nt	0	nt	nt	nt	nt
Cc1c(N=Nc2c(O)[nH]c(=S)[nH]c2=O)c(=O)n(-c2ccccc2)n1C	-5	0	40	22	2	0	nt	nt	nt	nt
CC[C@H](C)[C@@H]1OC(=O)[C@H](C(C)C)N(C)C(=O)[C@H](C(C)C)NC(=O)[C@@H](C)[C@@H](CCCC#CBr)OC(=O)[C@H](C(C)C)N(C)C(=O)C2CCCN2C1=O (stereo partly drawn)	nt	nt	nt	nt	nt	4	nt	nt	nt	nt

Screening results as filed in PubChem BioAssay.
